# Test results published in PubChem BioAssay (NCATS).
# Results filed as inconclusive are left out. A call without a number means that no potency is given here. Activity calls are given as the source filed them. Unless noted, calls come from the whole dose curve; as a rule, active = well fitted curve in the direction sought with a large enough effect; inconclusive = small, poorly fitted or top-dose-only effect, or another doubt; inactive = no such curve, though single readings can be large; an effect the other way counts as inactive or inconclusive.
# Tests used:
# [1] = Inducers of the Endoplasmic Reticulum Stress Response (ERSR) in human glioma: Validation (AID 504836)
# Method in brief: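 Stably transfected U87-MG glioma cells carrying a GRP78-based luciferase sensor; 16 h compound incubation. Luminescence end-point read 10 min after Bright-Glo addition at room temperature.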
# [2] = S16 Schwann cell PMP22 intronic element firefly luciferase assay (AID 624032); note: nearly all actives have a fitted effect of over 30% in size; note: potency is the fitted concentration of half-maximal effect
# Method in brief: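 Rat S16 Schwann cells stably carrying firefly luciferase driven by a PMP22 intronic element, in 10% FBS, treated 24 h at 37 C. ONE-Glo luminescence normalized to PTC124 control and DMSO (0%); curves classed by r2, magnitude and activity.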
# W2 = test: qHTS profiling for inhibitors of Plasmodium falciparum proliferation (AID 504749); note: nearly all actives have a fitted effect of over 60% in size; note: potency is the fitted concentration of half-maximal effect; conditions: P. falciparum in erythrocytes, SYBR Green DNA, 72 h; series mostly up to 28.7 µM
# Method in brief: (§1)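 Readout was DNA-dye fluorescence from lysed cultures, ex 485/em 535 nm. Parasitized red cells had grown 72 h with compound; data scaled between 0.29 uM artemisinin and DMSO wells and corrected using vehicle-only plates.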
# CP260 = test: as above; conditions: P. falciparum in erythrocytes, SYBR Green DNA, 72 h; series mostly up to 28.7 µM
# Method in brief: as §1
# DIV17 = test: as above; conditions: P. falciparum in erythrocytes, SYBR Green DNA, 72 h; series mostly up to 28.7 µM
# Method in brief: as §1
# [3] = target: Cytochrome P450 3A4 (Homo sapiens) (UniProt P08684); test: qHTS Assay for Inhibitors and Substrates of Cytochrome P450 3A4 (AID 884); note: nearly all actives have a fitted effect of over 50% in size
# Method in brief: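 20 nM human CYP3A4 with 25 uM Luciferin-PPXE (at KM) in 200 mM KPO4, preincubated 10 min with compound; NADPH regeneration started a 60 min RT reaction. Luciferin detected by luminescence, normalized to 57 uM ketoconazole as full inhibition.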
# [4] = Confirmation and Secondary Assay for Modulators of Hemoglobin Beta Chain Splicing at IVS2 654 locus (AID 910);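 note: HeLa cells stably carrying EGFP split by mutant beta-globin IVS2-654 intron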
# Method in brief: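 HeLa cells stably expressing EGFP interrupted by β-globin IVS2-654 intron, seeded overnight in Opti-MEM/2% FCS, then treated 2 days at 37 °C. Restored splicing read as total peak GFP intensity per well by laser scanning cytometry (488 nm excitation, 500–520 nm emission); 500 nM antisense PNA as control.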
# [5] = Confirmation and Secondary Assay for Modulators of Hemoglobin Beta Chain Splicing at IVS2 705 locus (AID 930);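 note: HeLa cells stably expressing the EGFP-705 splicing reporter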
# Method in brief: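 Restored EGFP fluorescence after 2-day compound exposure reports splicing correction in IVS2-705 EGFP reporter HeLa cells; positive control was 500 nM splice-blocking PNA oligo. Signal measured as well total peak GFP intensity (488 nm excitation).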
# 7G8 = test: qHTS profiling for inhibitors of Plasmodium falciparum proliferation (AID 504749); note: nearly all actives have a fitted effect of over 60% in size; note: potency is the fitted concentration of half-maximal effect; conditions: P. falciparum in erythrocytes, SYBR Green DNA, 72 h; series mostly up to 28.7 µM
# Method in brief: as §1
# TAB109 = test: as above; conditions: P. falciparum in erythrocytes, SYBR Green DNA, 72 h; series mostly up to 28.7 µM
# Method in brief: as §1
# [6] = target: Peroxisome proliferator-activated receptor delta (Homo sapiens) (UniProt Q03181); test: qHTS assay for small molecule agonists of peroxisome proliferator-activated receptor delta signaling (AID 588534; calls by dose curve)
# Method in brief: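 Cell-based beta-lactamase reporter assay run in agonist mode: cells seeded and incubated 5 hrs at 37 C, compounds added and incubated 18 hrs at 37 C. CCF4 dye fluorescence read after 2 hrs at RT; EC50 and efficacy from Hill fits.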
# [7] = qHTS assay for small molecule antagonists of peroxisome proliferator-activated receptor delta signaling (AID 588535; active = well fitted inhibition curve with a large enough effect in the signal ratio, with a control signal flat, not every such curve was filed as active; the % refers to the signal ratio;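 for max response: cells co-treated with a PPAR-delta agonist as stimulator during compound exposure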); conditions: HEK293T PPARd-UAS-bla, beta-lactamase FRET ratio, 18 h; 460 nm channel
# Method in brief: (§2)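 Cells were seeded at 4000 per well in assay medium containing 2% charcoal/dextran FBS and held 5 hrs at 37 C. Compounds were then added for 18 hrs. CCF4 substrate was applied for 2 hrs at room temperature before fluorescence reading.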
# [8] = target: Peroxisome proliferator-activated receptor delta (Homo sapiens) (UniProt Q03181); test: as above
# Method in brief: as §2
# [9] = target: Vitamin D3 receptor (Homo sapiens) (UniProt P11473); test: qHTS assay for small molecule antagonists of vitamin D receptor signaling (AID 588541; calls by dose curve;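 note: receptor activated by calcitriol during compound treatment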)
# Method in brief: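 VDR-UAS-bla HEK293T cells in 2% charcoal-stripped FBS were stimulated with 1-alpha,25-dihydroxyvitamin D3 (3 nM final) plus compound for 16 h at 37 C. The beta-lactamase CCF4 readout was normalized to 50 nM agonist and DMSO, and Hill fits gave IC50.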
# [10] = target: Vitamin D3 receptor (Homo sapiens) (UniProt P11473); test: qHTS assay for small molecule agonists of vitamin D receptor signaling (AID 588543; calls by dose curve)
# Method in brief: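 qHTS in agonist mode: compound titrations stimulate a VDR-driven β-lactamase reporter in HEK293T cells over 16 h at 37 °C. Response normalized to 50 nM 1α,25-dihydroxyvitamin D3 = 100%, DMSO = 0%; Hill fitting gives EC50 and maximal response.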
# [11] = target: Cytochrome P450 3A4 (Homo sapiens) (UniProt P08684); test: qHTS Assay for Activators of Cytochrome P450 3A4 (AID 885); note: nearly all actives have a fitted effect of over 65% in size
# Method in brief: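 20nM CYP3A4 + 25uM Luciferin-PPXE (=KM), 200mM KPO4; cpd 10 min RT; NADPH regen, 60 min RT; stop w/ detection buffer, 20 min; luminescence. Normalized to 57 uM ketoconazole.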
# [12] = target: Alpha-galactosidase (Coffea arabica) (UniProt Q42656); test: Counterscreen for Glucocerebrosidase Inhibitors: qHTS Assay for Coffee Bean alpha-Galactosidase at pH 4.5 (AID 957)
# Method in brief: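 Green coffee bean enzyme (2 nM final) was incubated with compounds (0.7 nM to 77 uM) and 4-methylumbelliferyl alpha-D-galactopyranoside (80 uM final) in 50 mM citric acid, 0.005% Tween-20, pH 4.5, 20 min at room temperature; AC50 from Hill fits.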
# [13] = target: Alpha-galactosidase (Coffea arabica) (UniProt Q42656); test: Counterscreen for Glucocerebrosidase Inhibitors: qHTS Assay for Coffee Bean alpha-Galactosidase at pH 5.9 (AID 998)
# Method in brief: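 Green coffee bean enzyme (2 nM) with 4-methylumbelliferyl alpha-D-galactopyranoside (80 uM) in 50 mM citric acid, 0.005% Tween-20, pH 5.9, 20 min at room temperature; compounds 0.7 nM–77 uM. Stopped at pH 10, fluorescence Ex365/Em440; Hill-fit AC50.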
# Chain of Cytochrome P450 3A4 (Homo sapiens) (P08684 whole entry, looked up): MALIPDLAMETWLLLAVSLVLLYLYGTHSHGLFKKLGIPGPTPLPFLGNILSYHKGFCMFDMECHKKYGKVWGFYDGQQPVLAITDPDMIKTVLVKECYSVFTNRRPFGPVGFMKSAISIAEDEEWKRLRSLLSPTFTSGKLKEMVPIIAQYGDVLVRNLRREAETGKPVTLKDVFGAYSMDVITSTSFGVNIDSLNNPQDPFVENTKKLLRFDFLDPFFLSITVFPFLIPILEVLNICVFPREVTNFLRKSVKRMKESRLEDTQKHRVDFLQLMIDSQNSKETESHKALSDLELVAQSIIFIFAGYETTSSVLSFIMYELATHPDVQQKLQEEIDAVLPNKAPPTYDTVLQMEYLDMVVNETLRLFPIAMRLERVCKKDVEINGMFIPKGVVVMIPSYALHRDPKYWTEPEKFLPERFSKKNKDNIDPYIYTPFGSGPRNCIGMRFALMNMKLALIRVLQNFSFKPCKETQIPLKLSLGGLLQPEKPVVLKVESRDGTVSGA
# Chain of Vitamin D3 receptor (Homo sapiens) (P11473 whole entry, looked up): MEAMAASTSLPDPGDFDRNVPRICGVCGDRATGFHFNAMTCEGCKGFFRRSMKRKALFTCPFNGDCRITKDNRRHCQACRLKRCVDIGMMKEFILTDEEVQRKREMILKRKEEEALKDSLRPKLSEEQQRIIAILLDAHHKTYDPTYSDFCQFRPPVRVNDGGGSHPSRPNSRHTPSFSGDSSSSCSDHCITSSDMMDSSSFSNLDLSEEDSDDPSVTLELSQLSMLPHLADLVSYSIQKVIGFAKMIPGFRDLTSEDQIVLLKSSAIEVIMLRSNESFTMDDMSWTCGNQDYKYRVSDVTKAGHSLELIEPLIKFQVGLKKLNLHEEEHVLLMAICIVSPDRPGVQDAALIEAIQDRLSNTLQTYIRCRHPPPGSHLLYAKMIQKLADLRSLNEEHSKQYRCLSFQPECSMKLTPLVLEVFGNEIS
# Chain of Peroxisome proliferator-activated receptor delta (Homo sapiens) (Q03181 whole entry, looked up): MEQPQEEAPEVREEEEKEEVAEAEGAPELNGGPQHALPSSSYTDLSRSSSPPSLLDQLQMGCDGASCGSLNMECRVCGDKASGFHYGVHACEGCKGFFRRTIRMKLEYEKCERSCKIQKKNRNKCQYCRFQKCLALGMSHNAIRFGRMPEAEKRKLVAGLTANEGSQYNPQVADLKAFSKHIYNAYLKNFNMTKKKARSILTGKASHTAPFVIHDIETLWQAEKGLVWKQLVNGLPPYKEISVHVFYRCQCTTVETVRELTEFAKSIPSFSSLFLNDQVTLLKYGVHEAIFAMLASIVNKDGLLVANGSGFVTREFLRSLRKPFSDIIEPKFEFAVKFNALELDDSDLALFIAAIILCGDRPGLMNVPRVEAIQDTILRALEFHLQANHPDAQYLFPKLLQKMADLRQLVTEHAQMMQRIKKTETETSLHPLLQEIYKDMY
# Chain of Alpha-galactosidase (Coffea arabica) (Q42656 whole entry, looked up): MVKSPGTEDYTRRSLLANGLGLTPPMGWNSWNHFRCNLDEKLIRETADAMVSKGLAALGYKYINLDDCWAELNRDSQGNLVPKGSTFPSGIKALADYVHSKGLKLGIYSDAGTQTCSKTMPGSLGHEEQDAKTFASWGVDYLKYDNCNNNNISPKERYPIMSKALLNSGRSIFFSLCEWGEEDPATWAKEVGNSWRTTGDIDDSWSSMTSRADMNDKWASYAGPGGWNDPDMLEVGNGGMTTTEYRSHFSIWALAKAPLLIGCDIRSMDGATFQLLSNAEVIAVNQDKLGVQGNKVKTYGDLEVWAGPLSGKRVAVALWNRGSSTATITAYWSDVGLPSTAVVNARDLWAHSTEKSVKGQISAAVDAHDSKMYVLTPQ
structure (smiles),measurement,setting,value
O=C(CCCCCN1CCN(c2ccccc2-c2ccccc2)CC1)NC1CCCc2ccccc21 (stereo not drawn),outcome,[1],inactive
CC(C)(C)c1ccc(/C=C/C(=O)Nc2ccc3c(c2)OCCO3)cc1,outcome,[1],inactive
CCC(=O)OC1(c2ccccc2)CCN(C)CC1C (stereo not drawn),Potency,[2],inactive
same,Potency,W2,3.79 µM (active)
C[C@]12CCC3C(CCC4=C(Cl)C(=O)CC[C@@]43C)C1CCC2O (stereo partly drawn),Potency,CP260,inactive
same,Potency,DIV17,inactive
same,Potency,W2,inactive
CC1CC[C@@]2(NC1)OC1CC3C4CC[C@@H]5CC(O)CC[C@@]5(C)C4CC[C@]3(C)C1C2C (stereo partly drawn),Potency,[3],inactive
same,Potency,[4],inactive
same,outcome,[5],inactive
same,Potency,[2],inactive
same,Potency,7G8,12.6 µM (active)
same,Potency,TAB109,inactive
CC(C)=CC1C(C(=O)OCc2coc(Cc3ccccc3)c2)C1(C)C (stereo not drawn),outcome,[6],inactive
same,max response,[7],-29.1%
same,Potency,[8],inactive
same,Potency,[9],inactive
same,outcome,[10],inactive
same,Potency,[2],inactive
same,Potency,CP260,inactive
same,Potency,TAB109,inactive
O=C1CC2OCC=C3CN4CC[C@]56c7ccccc7N1C5C2[C@H]3C[C@H]46 (stereo partly drawn),Potency,[2],inactive
same,Potency,7G8,11.2 µM (active)
same,Potency,CP260,11.2 µM (active)
same,Potency,DIV17,inactive
same,Potency,W2,3.38 µM (active)
CC(=O)[C@H]1CC[C@H]2C3CC[C@H]4C[C@H](O)CC[C@]4(C)C3CC[C@]12C (stereo partly drawn),Potency,[2],inactive
same,Potency,DIV17,inactive
same,Potency,TAB109,inactive
C[C@@H](N)[C@@H](O)c1ccc(O)c(O)c1,Potency,7G8,inactive
same,Potency,CP260,inactive
same,Potency,DIV17,inactive
same,Potency,TAB109,inactive
same,Potency,W2,inactive
CC#CCOC(=O)c1c(C)nc2sc3c(c2c1N)CCC(O)C3 (stereo not drawn),outcome,[1],inactive
COC(=O)C1C(OC(=O)c2ccccc2)CC2CCC1N2C (stereo not drawn),Potency,[2],inactive
same,Potency,7G8,inactive
same,Potency,CP260,inactive
same,Potency,DIV17,inactive
same,Potency,TAB109,inactive
same,Potency,W2,inactive
Cc1cc2c(cc1Cl)N(C(=O)Nc1ccc(Oc3cccnc3C)nc1)CC2,outcome,[1],inactive
CN(C)C1C(=O)C(C(N)=O)C(=O)C2(O)C(=O)C3C(=O)c4c(O)cccc4C(C)(O)C3C(O)C12 (stereo not drawn),Potency,[2],inactive
same,Potency,W2,6.75 µM (active)
CCCCCCC(=O)O[C@H]1CC[C@H]2[C@@H]3CCC4CC(=O)C=C(C)[C@]4(C)[C@H]3CC[C@]12C (stereo partly drawn),Potency,[2],11.4 µM (active)
same,Potency,7G8,8.91 µM (active)
same,Potency,TAB109,inactive
same,Potency,W2,7.57 µM (active)
COC(C(=O)C(O)C(C)O)C1Cc2cc3cc(OC4CC(OC5CC(O)C(OC)C(C)O5)C(OC(C)=O)C(C)O4)c(C)c(O)c3c(O)c2C(=O)C1OC1CC(OC2CC(OC3CC(C)(O)C(OC(C)=O)C(C)O3)C(O)C(C)O2)C(O)C(C)O1 (stereo not drawn),Potency,[2],inactive
same,Potency,7G8,0.112 µM (active)
same,Potency,CP260,0.126 µM (active)
same,Potency,DIV17,2.69 µM (active)
same,Potency,TAB109,0.794 µM (active)
same,Potency,W2,0.426 µM (active)
CN(C)[C@@H](Cc1ccccc1)c1ccccc1,Potency,[2],inactive
same,Potency,CP260,inactive
same,Potency,TAB109,inactive
same,Potency,W2,4.78 µM (active)
CC(CO)NC(=O)C1C=C2c3cccc4[nH]cc(c34)CC2N(C)C1 (stereo not drawn),Potency,[2],inactive
same,Potency,7G8,inactive
same,Potency,CP260,inactive
same,Potency,TAB109,inactive
same,Potency,W2,inactive
O=[N+]([O-])OC1CO[C@H]2C(O[N+](=O)[O-])COC12 (stereo partly drawn),Potency,[3],inactive
same,Potency,[4],inactive
same,outcome,[5],inactive
same,Potency,[2],inactive
same,Potency,7G8,inactive
same,Potency,CP260,inactive
same,Potency,DIV17,inactive
same,Potency,TAB109,inactive
same,Potency,W2,inactive
C=C1CC2C(CC[C@]3(C)C(=O)CCC23)[C@]2(C)C=CC(=O)C=C12 (stereo partly drawn),Potency,[3],inactive
same,Potency,[4],inactive
same,outcome,[5],inactive
same,Potency,[2],11.4 µM (active)
same,Potency,DIV17,inactive
same,Potency,TAB109,inactive
CC(Cc1ccccc1)N(C)C (stereo not drawn),Potency,[2],inactive
same,Potency,CP260,inactive
same,Potency,DIV17,inactive
same,Potency,TAB109,inactive
CC12CCC3C4CCC(=O)C(O)=C4CCC3C1CCC2OC(=O)CCC1CCCC1 (stereo not drawn),Potency,[2],inactive
same,Potency,CP260,inactive
same,Potency,DIV17,inactive
same,Potency,TAB109,inactive
CC[C@@H](CO)Nc1nc(NCc2ccccc2)c2ncn(C(C)C)c2n1,Potency,[11],inactive
same,outcome,[12],inactive
same,outcome,[13],inactive
same,outcome,[1],inactive
Oc1ccc(/C=C/c2ccc(/C=C/c3ccc(O)cc3)c(Br)c2)cc1,outcome,[1],inactive
CCN(CC)C(=O)N[C@@H]1C=C2c3cccc4[nH]cc(c34)C[C@H]2N(C)C1,Potency,[2],inactive
same,Potency,7G8,8.91 µM (active)
same,Potency,DIV17,10.7 µM (active)
same,Potency,W2,5.36 µM (active)
C=C1C(=O)O[C@@H]2[C@H]3O[C@]3(C)CCC=C(C)CC[C@@H]12,outcome,[1],inactive
C[C@]12CC[C@H]3[C@@H](CC[C@@]45O[C@@H]4C(=O)C(C#N)C[C@]35C)[C@@H]1CC[C@@H]2O (stereo partly drawn),Potency,[2],inactive
same,Potency,7G8,inactive
same,Potency,CP260,inactive
CCC/C=C/C=C/C(=O)OC1/C(=C/C(=O)OC)CC2CC(C(C)O)OC(=O)CC(O)CC3CC(OC(C)=O)C(C)(C)C(O)(CC4C/C(=C/C(=O)OC)CC(/C=C\C(C)(C)C1(O)O2)O4)O3 (stereo not drawn),Potency,[2],inactive
same,Potency,7G8,0.708 µM (active)
same,Potency,CP260,2.82 µM (active)
same,Potency,DIV17,0.953 µM (active)
same,Potency,TAB109,2.51 µM (active)
same,Potency,W2,0.953 µM (active)
C=CC[C@]1(O)CCC2C3CCC4=CCCCC4C3CCC21C (stereo partly drawn),Potency,[2],22.8 µM (active)
same,Potency,CP260,inactive
same,Potency,DIV17,inactive
same,Potency,TAB109,inactive
C#CC1(O)C=CC2C3CCC4=CC(=O)CCC4C3CCC21CC (stereo not drawn),Potency,[2],6.42 µM (active)
same,Potency,7G8,12.6 µM (active)
same,Potency,DIV17,9.53 µM (active)
same,Potency,W2,6.01 µM (active)
